FLuc counter: qHTS profiling assay for firefly luciferase inhibitor/activator using purifed enzyme and Km concentrations of substrates (counterscreen for miR-21 project) | Potency, µM (series often up to 57.5 µM), actives largely listed as inhibitors | purified FLuc, Km substrates, luminescence inhibition | Luciferin 4-monooxygenase (Photinus pyralis), P08659 | hit rate 6.9% among 360,000; note: nearly all actives have a fitted effect of over 55% in size
Target sequence (P08659 whole entry, looked up): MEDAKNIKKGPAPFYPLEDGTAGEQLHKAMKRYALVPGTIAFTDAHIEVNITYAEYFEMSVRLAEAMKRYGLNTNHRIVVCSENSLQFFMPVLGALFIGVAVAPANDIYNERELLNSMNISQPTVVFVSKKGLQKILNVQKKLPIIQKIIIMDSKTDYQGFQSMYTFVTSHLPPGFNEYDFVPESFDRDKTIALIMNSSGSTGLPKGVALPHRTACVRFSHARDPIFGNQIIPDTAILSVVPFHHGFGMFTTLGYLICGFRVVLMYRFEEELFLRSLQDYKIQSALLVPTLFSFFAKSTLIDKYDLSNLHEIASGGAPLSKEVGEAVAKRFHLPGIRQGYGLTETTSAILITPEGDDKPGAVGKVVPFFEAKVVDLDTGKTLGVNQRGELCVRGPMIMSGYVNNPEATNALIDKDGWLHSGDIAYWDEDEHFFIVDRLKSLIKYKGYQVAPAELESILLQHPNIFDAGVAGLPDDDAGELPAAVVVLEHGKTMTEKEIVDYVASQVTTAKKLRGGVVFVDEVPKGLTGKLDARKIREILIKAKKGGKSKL
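Purified P. pyralis luciferase (10nM final) with 10uM D-luciferin and 10uM ATP (Km levels) in 50mM Tris acetate pH 7.5, 10mM Mg acetate, 0.01% Tween-20, 0.05% BSA; qHTS 6-point titration, ~60 µM downward; luminescence read.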
Rab9 prom act: qHTS Assay for Rab9 Promoter Activators; Huh7 Rab9 promoter-luciferase reporter, luminescence, 24 h; Potency, µM (titrated, usually from 9.22 µM), usual class: activators; hit rate 2.8% among 320,000; AID 485297, 2010; note: nearly all actives have a fitted effect of over 60% in size
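Huh7 reporter line, Rab9 promoter upstream of luciferase. Compound exposure 24 h at 37 °C in reduced-serum medium with 10% FBS. Read-out: luminescence.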
Luc counter: Counterscreen for Luciferase (Kinase-Glo TM) Inhibition. Kinase-Glo luciferase, ATP luminescence, 8 min. Potency, µM (top dose mostly 38.3 µM), actives largely listed as inhibitors. hit rate 0.28% among 200,000; note: nearly all actives have a fitted effect of over 60% in size
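Substrate mix (final 50 mM imidazole pH 7.2, 50 mM KCl, 7 mM MgCl2, 10 uM ATP, 0.01% Tween 20, 0.05% BSA) plus pin-tool compound, then Kinase-Glo detection mix; 8 min ambient, luminescence read.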
NPC1 promoter act: qHTS Assay for NPC1 Promoter Activators; Huh7 NPC1 promoter luciferase reporter, 24 h; Potency, µM (doses to about 9.22 µM), actives largely listed as activators; hit rate 2.4% among 320,000; AID 485313, 2010; note: nearly all actives have a fitted effect of over 60% in size
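Luminescence from an NPC1 promoter-driven luciferase reporter in stably transfected Huh7 cells was measured after 24 h compound treatment at 37 °C, followed by 10 min ambient incubation with luciferase detection reagent.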
ELG1 genotox: qHTS screen for small molecules that induce genotoxicity in human embryonic kidney (HEK293T) cells expressing luciferase-tagged ELG1. AID 504466, 2011. Potency, µM (highest dose often 46 µM), usual class: activators. hit rate 1.3% among 330,000. HEK293T ELG1-luciferase reporter, luminescence, 16 h; note: nearly all actives have a fitted effect of over 60% in size
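Step 1: seed 2,000 HEK293T ELG1-luciferase cells per well. Step 2: add compound or DMSO, incubate 16 hr at 37 °C. Step 3: ONE-Glo, 30 min at room temperature, read luminescence.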
SMN2 splice enh: qHTS Assay for Enhancers of SMN2 Splice Variant Expression; hit rate 2.8% among 210,000; AID 1458, 2008; HEK293 SMN2-luciferase splicing reporter, luminescence, 30-36 h; Potency, µM (highest dose often 46.1 µM), usual class: activators; note: nearly all actives have a fitted effect of over 55% in size
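HEK293 cells carry an SMN2 […]–luciferase reporter in which exon 7 inclusion puts luciferase in frame. Cells were plated 10-12 h before compound addition, then incubated 30-36 h at 37C. ONE-Glo luminescence was read; sodium butyrate at 4.5 mM final served as control.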
Of the large screens only hits and unclear results are named; the others gave an inactive call. Hits are enriched below; roughly 7.5% of the tested compounds scored in any of these assays. Calls come from the whole dose curve; as a rule, active = well fitted curve in the direction sought with a large enough effect; inconclusive = small, poorly fitted or top-dose-only effect, or another doubt; inactive = no such curve, though single readings can be large; an effect the other way counts as inactive or inconclusive.

CCOC(=O)COc1ccc([N+](=O)[O-])cc1-c1ccnc2cc(-c3ccc(C)cc3)nn12	none (no result: Rab9 prom act, Luc counter, NPC1 promoter act, ELG1 genotox)
COc1c(Cl)cccc1-c1cn2ccc(C)cc2n1	FLuc counter 0.67µM, Rab9 prom act 0.56µM, NPC1 promoter act 1.3µM, ELG1 genotox inconclusive (no result: Luc counter, SMN2 splice enh)
O=C(CSc1nnc(NC(=O)c2ccccc2Cl)s1)NC1CC1	FLuc counter 12µM, Rab9 prom act 4.5µM, NPC1 promoter act inconclusive (no result: Luc counter, SMN2 splice enh)
O=C(CSc1nc2ccccc2s1)Nc1ccc2c(c1)oc1ccccc12	SMN2 splice enh 11µM
C/C(=N\NC(=O)c1ccc(Cl)c(Cl)c1)c1ccc(Br)s1	none
O=C(Nc1ccc2c(c1)OCO2)c1ccc(Br)o1	FLuc counter 23.9µM, Rab9 prom act 2.82µM, NPC1 promoter act 2.51µM, ELG1 genotox 18.4µM, SMN2 splice enh 11.2µM
COc1ccc(-c2cc(C(=O)NCC3CCCO3)c3ccccc3n2)c(OC)c1 (stereo unspecified)	none (no result: Luc counter, SMN2 splice enh)
O=c1oc2ccccc2n1CSc1nc2ccccc2s1	FLuc counter 12µM, Rab9 prom act 4µM, NPC1 promoter act 2.8µM, ELG1 genotox inconclusive
O=C(NC1CCCCCC1)C(=S)NCCc1ccccc1	FLuc counter inconclusive
COc1cccc(NC(=O)Nc2ccc3c(c2)nc(C)n3C)c1	FLuc counter 0.95µM, Rab9 prom act 0.71µM, Luc counter inconclusive, NPC1 promoter act 0.71µM, ELG1 genotox inconclusive (no result: SMN2 splice enh)
CC(C)(C)c1ccc(NC(=O)CCNC(=O)c2ccco2)cc1	FLuc counter inconclusive (no result: Luc counter, SMN2 splice enh)
Cn1cnc(C(=O)NCc2ccc(CNC(=O)OC(C)(C)C)cc2)c1C(=O)NCc1ccc(CNC(=O)OC(C)(C)C)cc1	none (no result: FLuc counter, Rab9 prom act, Luc counter, NPC1 promoter act, SMN2 splice enh)
Cc1cc(C(=O)Nc2nnc(C3CCCCC3)s2)cs1	Rab9 prom act 1.58µM, NPC1 promoter act inconclusive, ELG1 genotox inconclusive
Oc1ccc(CNc2cccc(F)c2F)c2cccnc12	none (no result: Luc counter, ELG1 genotox, SMN2 splice enh)
COc1ccc(-c2n[nH]c(=S)nc2-c2ccc(OC)cc2)cc1	none (no result: Luc counter, SMN2 splice enh)
CCCCC/C=C\C[C@@H](O)/C=C/C=C/C=C/[C@@H](O)CCCC(=O)O	none (no result: FLuc counter, Rab9 prom act, NPC1 promoter act, ELG1 genotox)
O=C(O)c1ccc(C=C(c2nc3ccccc3s2)c2nc3ccccc3s2)cc1	FLuc counter 12µM
Brc1cccc(-c2cnco2)c1	none (no result: SMN2 splice enh)
O=C(Nc1nnc(-c2ccncc2)o1)c1cccc(N2C(=O)CCC2=O)c1	none
NC(=O)c1ccccc1NC(=O)/C=C/C(=O)O	none
CN1CCN(C(=O)c2cc(COc3ccccc3)on2)[C@@H](c2ccccc2)C1	FLuc counter 9.53µM, Rab9 prom act 2µM, NPC1 promoter act 3.55µM, ELG1 genotox 13µM (no result: Luc counter, SMN2 splice enh)
Cc1cc(C(N)=O)c2ccccc2n1	none
O=[N+]([O-])c1ccc(C23CC4CC(CC(O)(C4)C2)C3)cc1	FLuc counter 10.7µM, Rab9 prom act 1.58µM, NPC1 promoter act 2.82µM (no result: Luc counter, SMN2 splice enh)
CCOC(=O)C1(Cc2cccc(OC)c2)CCCN(C(=O)CCc2cccnc2)C1 (stereo unspecified)	FLuc counter 17µM, Rab9 prom act inconclusive, ELG1 genotox inconclusive (no result: SMN2 splice enh)
CCc1ccc(C)c(OC(=O)c2cncc(Br)c2)c1	none (no result: Luc counter, SMN2 splice enh)
O=C(NNC(=O)c1ccccc1O)c1cccc(Br)c1	FLuc counter 16.9µM, NPC1 promoter act inconclusive (no result: Luc counter, SMN2 splice enh)
COc1ccc(-c2nnc(-c3ccccc3)o2)cc1OC	FLuc counter 8.49µM, Rab9 prom act 1.78µM, NPC1 promoter act 2.24µM, ELG1 genotox inconclusive (no result: Luc counter, SMN2 splice enh)
COC(=O)c1sccc1NC(=O)Nc1ccc(F)cc1	FLuc counter 8.5µM (no result: Luc counter, SMN2 splice enh)
O=C(COC(=O)c1cc(=O)[nH]c(=O)[nH]1)Nc1cccc(Cl)c1	none (no result: FLuc counter, Rab9 prom act, Luc counter, NPC1 promoter act, SMN2 splice enh)
COc1ccc2c(c1)Sc1ccccc1N2	FLuc counter inconclusive
O=C(CCSc1ccccn1)c1ccccc1	FLuc counter 6.01µM

Assay outcomes: PubChem, National Center for Advancing Translational Sciences (NCATS)
